# Shown is part of a subset that was picked to be rich in hits.
# Pf apPOL block = Pf-apPOL DNA polymerase inhibition. Recombinant Pf-apPOL, molecular beacon fluorescence, 1.5 h. inhibition, % at 10 µM. 0.25% of 210,000 active. AID 1794808
# mHTT CaM bind = inhibitors of human mutant huntingtin-calmodulin interaction | AlphaScreen His-mHTT/GST-CaM binding, luminescence | inhibition, % at 15 µM | P42858 | AID 1671202 | 3.6% of 190,000 active;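 also: 0% = both proteins with DMSO and 100% = one protein alone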
# * hit, by the source's call; . = no result given; ! = not active in a repeat. Rule as the data show it: active = inhibition above about 50%; inactive = the rest.
SMILES,Pf apPOL block,mHTT CaM bind
CCCN1C(=O)C(CC(=O)NC2CCCCC2)Sc2ncccc21 (centres undefined),-1,3
CC(=O)N1CCC2(CC1)N=C(c1ccccc1O)CC(c1ccc(C(C)C)cc1)N2 (centres undefined),-5,7
N#C/C(=C\c1ccc(-c2ccc(Cl)c(Cl)c2)o1)c1[nH]nc(N)c1C#N,-7,95*
CCOc1ccc(C(=O)NCCC2CCN(C(=O)NC3CCCCC3)CC2)cc1,6,-6
COc1ccc(C)cc1NC(=O)c1cc(S(=O)(=O)NCCc2ccccc2)ccc1F,-4,64*
O=[N+]([O-])c1cccc(C2Oc3ccccc3C3CC(c4ccco4)=NN32)c1 (centres undefined),-3,43
CCCN1CCN(C(=O)c2ccc(-n3nc(C)c4c3CC(C)(C)CC4=O)cc2)CC1,8,15
Cn1c(CNC(=O)C2CCC2)nc2c1CN(C(=O)c1ccc(F)cc1)CC2,-5,3
CCCOc1ccc(C=Nc2ccc(S(=O)(=O)Nc3ccccn3)cc2)cc1,-5,-5
Cc1cccc(NC(=O)CCCC(=O)O)n1,0,2
Cc1cc(C)cc(-n2cnc3cc(C(=O)NCc4cccnc4)ccc32)c1,32,29
CCN(CCN(C)C)Cc1cc(OC)c(OC)cc1[N+](=O)[O-],2,5
O=C1N=C(c2ccccc2)S/C1=C/c1ccc2c(c1)OCO2,1,-3
COc1cc(OC)c2c(-c3ccccc3)cc(=O)oc2c1C(CCN1CCOCC1)c1ccc(N(C)C)cc1 (centres undefined),-6,94*
O=C(C1CCCCC1)N1CCc2ccccc2C1,-6,-15
COc1cccc(Oc2c(C)oc3c4c(ccc3c2=O)OCN(Cc2ccccn2)C4)c1,-88,100*
CC(=O)N(C1=C(N2CCCCC2)C(=O)c2ccccc2C1=O)c1ccccc1C,-12,27
Cc1cc(C(=O)Nc2cccc(-c3nc4ccccc4s3)c2)on1,54*,-2
CC(=O)Nc1sc(C)c(C)c1C(N)=O,.,-13
CCOc1ccc(NC(=O)c2cc(Cl)ccc2Cl)c([N+](=O)[O-])c1,-24,6
COc1ccc(/C=C2\C(=O)c3ccc(C(=O)O)cc3C2=O)cc1OC,-10,3
O=C1c2ccccc2C(=O)c2c1oc1c3c(ccc21)OCN(CCCn1ccnc1)C3,6,100*
O=C(O)CNC(=O)CN1C(=O)c2ccc(C(=O)O)cc2C1=O,-18,-2
O=S(=O)(NCCc1csc(-c2cccnc2)n1)c1ccc(-c2ccccc2)cc1,-6,3
CC1=C/C(=C/c2ccc(-c3ccc(C)cc3)o2)C(=O)O1,-3,85*
SMILES,Pf apPOL block,mHTT CaM bind
Cc1ccc(C2CC(C(F)(F)F)n3ncc(C(=O)NCc4cccnc4)c3N2)cc1 (centres undefined),-8,22
COc1ccc(OC)c(C2CC(c3ccc(C)cc3)Nc3nnnn32)c1 (centres undefined),0,6
O=C1CCN(Cc2ccccc2)CCN1[C@H](CSc1ccccc1)Cc1ccccc1,-3,38
COc1ccc(C2=NN3C(C2)c2ccccc2OC32CCCCC2)cc1 (centres undefined),-12,25
Cc1cc(=O)[nH]c(-n2nc(C)cc2N)n1,-125,98*
CCN1CCN(c2ncc3c(n2)CCN(Cc2ccccc2)C3)CC1,-5,55*
Cc1occc1C(=O)NCCCn1ccnc1,-2,15
Cc1ccc(Cl)c(OCC(O)Cn2c(C)nc3ccccc32)c1 (centres undefined),-7,10
CCCCC[C@@H](C)N1C[C@H](COCc2ccccc2)Oc2cc(N3CCC[C@@H]3CO)ccc2S1(=O)=O,-8,24
CC(C)(C)C1CC=C2C(C#N)=C(N)C(C#N)(C#N)C(c3ccc(Cl)cc3)C2C1 (centres undefined),-3,62*
COc1ccc(NC(=O)NC(c2ccccc2)c2ccccc2)cc1OC,-5,62*
COc1ccc(NC(=O)c2cc(-c3ccccn3)nc3ccccc23)cc1,-10,-1
CC(=O)CSc1sc2c(O)cc(=O)[nH]c2c1C#N,.,4
Cc1cc(C(=O)Nc2ccc3c(c2)CN(C(=O)C(C)C)CC3)c(C)o1,-6,-6
Cc1cccc(N=CC=C2OC(C)(C)C(C)(C)O2)c1,-1,44
Cc1cc(C)c(-c2noc(C)n2)c(NC(=O)c2cc(F)cc(F)c2)n1,0,-6
COCCn1cc2c3c(cccc31)CN(C(=O)Cc1cccc(OC)c1)CC2,-6,46
Oc1ccc(C2Oc3ccccc3C3CC(c4cccs4)=NN32)cc1 (centres undefined),-6,51*
COc1ccc2[nH]cc(CCN3CC(C(=O)Nc4ccc(C)c(Cl)c4)CC3=O)c2c1 (centres undefined),5,75*
Cc1cc(=O)[nH]c(-n2nc(C3CC3)cc2NC(=O)C2(c3ccc(Cl)cc3)CCCC2)n1,-71,57*
Cc1ccc(NC(=O)c2cc3c(CO)cnc(C)c3oc2=N)cc1Cl,2,7
COc1ccc(Nc2nc(NN)nc(OCC(F)(F)F)n2)cc1,.,92*
CC1C[N+](C)(CC(O)COc2ccc(C34CC5CC(CC(C5)C3)C4)cc2)CC(C)O1 (centres undefined),-2,51*
O=C1NC(c2ccc3c(c2)OCO3)Nc2sc3c(c21)CCCC3 (centres undefined),-8,1
CCOc1ccccc1NC(=O)CN(c1ccc(F)cc1)S(C)(=O)=O,66*,-4
SMILES,Pf apPOL block,mHTT CaM bind
O=C1/C(=C/c2ccsc2)CS/C1=C\c1ccsc1,-6,63*
COc1ccccc1-c1nc(C2CCN(C(=O)c3cc4ccccc4[nH]3)CC2)no1,5,100*
Cc1ccccc1-n1nc2c(c1NC(=O)Cc1ccccc1)CS(=O)(=O)C2,-7,5
O=C1C(=Cc2cc(Cl)cc3c2OCOC3)Oc2cc(OC(=O)C3CC3)ccc21,3,3
CSc1cccc(NC(=O)N2CCC3(CC2)Nc2cc(F)ccc2-n2cccc23)c1,-2,25
CCN(CC)C(=O)Sc1cccc2cccnc12,0,1
CC(=O)NCC(=O)N1CCCC2(C1)Nc1ccccc1NC2=NCc1ccccc1 (centres undefined),-3,12
O=Cc1ccc(-c2ccc(S(=O)(=O)O)cc2)o1,-8,76*
CN(CC(=O)NC1CCCCC1)S(=O)(=O)c1ccc(Br)cc1,-2,0
COc1cc(CN2CCc3nc(Nc4ccc5c(c4)OCO5)ncc3C2)ccc1OC(C)C,0,82*
O=C(NCc1cccc(Cl)c1)C1CCN(c2cncnc2N2CCCC2)CC1,0,52*
COc1ccc(-c2ccc(CN3C(CC(C)C)C(=O)N(Cc4cn(CC5CCCCC5)nn4)CCS3(=O)=O)cc2)cc1OC (centres undefined),0,15
CCC(=O)N1CCCC(c2ccnc(Nc3ccc(OC)cc3)n2)C1 (centres undefined),-7,-1
CC(=O)N1CCc2sc(C(=O)NCC3CCCO3)cc2C1 (centres undefined),4,-7
COc1cc2c(cc1OC)C(SC)=NC(C)(C)C2,95*!,-1
CCc1ccc(N2CCN(C(=O)c3ccccc3C)C(C)C2=O)cc1 (centres undefined),-5,-5

# Screening results from PubChem BioAssay.
